According to PubChem BioAssay:
Measured potencies and affinities stand elsewhere. Inconclusive results are not listed. Activity calls are given as the source filed them. Unless noted, how the calls were made is not given here.

How the values were obtained:
[1] = RMG-1 ovarian cancer cell viability loss – cherry-pick, dose response (AID 687029;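 active means signal drop whose fitted half-maximal concentration is at most twice the top valid dose, in every test run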;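 further: cells exposed to compound for 96 hours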)
[2] = IOSE-T80 viability loss, PAX8-independent line – cell-based, cherry-pick, selectivity assay for PAX8 inhibitor project, dose response (AID 687032;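 active means fitted half-maximal concentration for viability loss no higher than twice the top valid dose, in every repeat run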;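 further: cells exposed to compound for 96 h before reading; 0% = neutral control wells and -100% = 2 µM mitoxantrone kill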)
[3] = general cell-killing toxicity readout – plate reader, dry powder samples, cytotoxicity control for PAX8 inhibitor project, dose response (AID 743021)
[4] = CMV-driven luciferase expression suppression in HEK293 – cell-based, luminescence, dry powder, counter-screen for Pax8 inhibitor project, dose response (AID 743020;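 active means signal-lowering compounds whose fitted half-maximal concentration is at or below twice the top tested dose in every run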;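 further: HEK293 cells stably expressing the CMV luciferase reporter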)
[5] = A2780 cell killing – plate reader, dry powder samples, cytotoxicity control, dose response (AID 743046);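 further: 0% = neutral control wells and -100% = cytotoxic reference compound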
[6] = OVCAR8 cell viability loss – plate reader, dry powder samples, PAX8 project, dose response (AID 743197)
[7] = IGROV1 cell killing – plate reader, dry powder samples, PAX8 inhibitor project, dose response (AID 743043);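 further: more negative means fewer viable cells or more cytotoxicity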
[8] = OVCAR-3 cell viability loss – plate reader, dry powder samples, PAX8 inhibitor project, dose response (AID 743044); conditions: max activity: at 35 µM, stronger effect = lower value unless noted
[9] = toxicity toward immortalized ovarian surface epithelium – cell-based, plate reader, dry powder samples, cytotoxicity control for PAX8 inhibitor project, dose response (AID 743045);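 further: 0% = neutral control median and -100% = positive control median; more negative values mean more cell killing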
[10] = A549 cell cytotoxicity, dose response, cytotoxicity control, plate reader, cherry-pick, antagonist series (AID 743412);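 further: 0% = neutral control wells and -100% = positive control wells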
[11] = toxicity toward HepG2 liver cells – cell-based, plate reader, cherry-pick, antagonist series, cytotoxicity control, dose response (AID 743416);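 further: 0% = neutral control wells and -100% = positive control wells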

Measured: max activity

COc1cc(/C=N\NC(=O)c2ccc(-c3ccccc3)cc2)cc(OC)c1OC(C)=O
inactive: [1] | [2] | [3]

C=C1C(=O)[C@]23C[C@H]1CCC2[C@]1(C)CCC[C@@](C)(C(=O)O)C1C[C@@H]3O (some centres not stated)
inactive: [1] | [2] | [3]

O=C(O)CCCN1C(=O)/C(=C\C(Cl)=C\c2ccccc2)SC1=S
inactive: [1] | [2] | [3]

O=C(Nc1cccc(F)c1)N1C[C@@H]2N[C@H](C1)C2c1ccc(-c2ccc(F)cc2)cc1 (some centres not stated)
inactive: [1] | [2] | [4] | [5] | [6]

NC(=O)c1ccsc1NC(=O)c1ccc([N+](=O)[O-])o1
inactive: [1] | [2] | [3]

Oc1ccc(N=Nc2ccccc2C(F)(F)F)c2cccnc12
inactive: [1] | [2] | [3]

CS(=O)(=O)Nc1ccc2c(c1)[C@@H]1C[C@@H](CC(=O)NCc3ccc(Oc4ccccc4)cc3)O[C@@H](CO)[C@@H]1O2
inactive: [1] | [2] | [3]

Cc1ccc(S(=O)(=O)N(C)C[C@@H]2Oc3ccc(NC(=O)Nc4ccc(C(F)(F)F)cc4)cc3CC(=O)N([C@H](C)CO)C[C@@H]2C)cc1
inactive: [1] | [2] | [3]

O=c1c(Cl)c(Cl)cnn1Cc1nnc(-c2ccccc2Br)o1
inactive: [1] | [2] | [3]

COc1ccc(C(=O)NN(C)c2nc(C(F)(F)F)nc3ccccc23)cc1
inactive: [1] | [2] | [3]

CCS(=O)(=O)N1Cc2ccccc2CC1C(=O)Nc1nnc(SCc2c(Cl)cccc2Cl)s1 (configuration not stated)
inactive: [1] | [2] | [3]

C[C@H]1CCCCO[C@H](CN(C)C(=O)Nc2ccc(C(F)(F)F)cc2)[C@@H](C)CN([C@@H](C)CO)C(=O)c2cc(NC(=O)Nc3ccc(F)cc3)ccc2O1
inactive: [7]

O=C(C[C@H]1C[C@@H]2c3cc(NS(=O)(=O)c4ccc(F)cc4)ccc3O[C@@H]2[C@@H](CO)O1)NCc1ccc(Oc2ccccc2)cc1
inactive: [1] | [2] | [3] | [7] | [8] 26.4% | [9] | [5] | [6]

CCCN(C)C[C@H]1OCCCC[C@@H](C)Oc2ccc(NC(=O)Nc3ccc(C(F)(F)F)cc3)cc2C(=O)N([C@H](C)CO)C[C@H]1C
inactive: [1] | [2] | [3] | [7] | [8] 9.68% [at 1 µM, stronger effect = lower value] | [9] | [5] | [6]

CS(=O)(=O)Nc1ccc2c(c1)[C@@H]1C[C@H](CC(=O)NCc3ccc(Oc4ccccc4)cc3)O[C@@H](CO)[C@@H]1O2
not listed: [4] | [8] | [10] | [11]
inactive: all other assays above

C[C@H](CO)N1C[C@H](C)[C@@H](CN(C)C(=O)Nc2cccc3ccccc23)OCCCC[C@H](C)Oc2ccc(NC(=O)c3ccncc3)cc2C1=O
inactive: [1] | [2] | [3] | [7] | [8] -25.1% | [9] | [5] | [6]

C[C@H]1CN([C@@H](C)CO)S(=O)(=O)c2ccc(C#CC3CCCC3)cc2O[C@@H]1CN(C)Cc1cccnc1
inactive: [1] | [2] | [3] | [7] | [9] | [5]

C[C@@H]1CCCCO[C@H](CN(C)S(=O)(=O)c2ccc(Cl)cc2)[C@H](C)CN([C@@H](C)CO)C(=O)c2cc(N(C)C)ccc2O1
inactive: [1] | [2] | [3] | [7] | [8] 36.7% [at 16 µM, stronger effect = lower value] | [9] | [5] | [6]

CC(C)CC#Cc1ccc2c(c1)O[C@H](CN(C)Cc1ccc(F)cc1)[C@H](C)CN([C@H](C)CO)S2(=O)=O
inactive: [1] | [2] | [3] | [7] | [8] 38.6% [at 2.1 µM, stronger effect = lower value] | [9] | [5]

O=C(Nc1ccccc1)N1CCCCN2[C@H](C1)[C@@H](c1ccc(C#Cc3ccccc3)cc1)[C@@H]2CO
inactive: [1] | [2] | [3] | [7] | [9] | [5]

C[C@@H]1CCCCO[C@H](CN(C)C(=O)Nc2ccc(F)cc2)[C@@H](C)CN([C@@H](C)CO)C(=O)c2cc(NS(=O)(=O)c3ccc(Cl)cc3)ccc2O1
inactive: [1] | [2] | [3] | [7] | [9] | [5]

O=C1/C(=C/c2cccc(Br)c2)SC(=S)N1CCC(=O)N(CCO)c1ccccc1
not listed: [4] | [6] | [10] | [11]
inactive: all other assays above

C[C@@H]1CCCCO[C@H](CN(C)C(=O)Nc2ccc(C(F)(F)F)cc2)[C@@H](C)CN([C@@H](C)CO)C(=O)c2cc(NS(=O)(=O)c3ccc(F)cc3)ccc2O1
inactive: [1] | [2] | [3] | [7] | [8] 19.5% [at 4.2 µM, stronger effect = lower value] | [9] | [5]

C[C@H]1CN([C@@H](C)CO)C(=O)Cc2cc(NC(=O)Nc3ccc4c(c3)OCO4)ccc2O[C@@H]1CN(C)Cc1ccc(-c2ccccc2)cc1
inactive: [1] | [2] | [3] | [7] | [8] -22.8% [at 16 µM, stronger effect = lower value] | [9] | [5] | [6]

C[C@@H]1CCCCO[C@H](CN(C)C(=O)Nc2ccc(C(F)(F)F)cc2)[C@@H](C)CN([C@@H](C)CO)C(=O)c2cc(NS(=O)(=O)c3ccccc3)ccc2O1
inactive: [1] | [2] | [3] | [7] | [8] 27.6% [at 0.26 µM, stronger effect = lower value] | [9] | [5] | [6]

CC1(C)CC(=O)c2sc(NC(=O)CCS(=O)(=O)c3ccccc3)nc2C1
inactive: [1] | [2] | [3] | [7] | [8] | [5]

C[C@@H]1CCCCO[C@H](CN(C)S(=O)(=O)c2ccc(Cl)cc2)[C@H](C)CN([C@@H](C)CO)C(=O)c2cc(NS(=O)(=O)c3ccc(F)cc3)ccc2O1
inactive: [1] | [2] | [3] | [7] | [8] -23.5% [at 8 µM, stronger effect = lower value] | [9] | [5] | [6]

C[C@H]1CCCCO[C@H](CN(C)C(=O)Nc2ccc(C(F)(F)F)cc2)[C@@H](C)CN([C@@H](C)CO)C(=O)c2cc(NS(=O)(=O)c3ccc(F)cc3)ccc2O1
inactive: [1] | [2] | [3] | [7] | [8] 19.1% [at 4.2 µM, stronger effect = lower value] | [9] | [5]

Cc1ccccc1OCC(=O)Nc1cccc(C(=O)O)c1
not listed: [4] | [6]
inactive: all other assays above

C[C@@H]1CN([C@@H](C)CO)C(=O)Cc2cc(NC(=O)NC3CCCCC3)ccc2O[C@H]1CN(C)Cc1ccc(-c2ccccc2)cc1
inactive: [1] | [2] | [3] | [7] | [9]

C[C@@H]1CCCCO[C@@H](CN(C)C(=O)Nc2ccc(C(F)(F)F)cc2)[C@H](C)CN([C@@H](C)CO)C(=O)c2cc(NC(=O)Nc3ccc(C(F)(F)F)cc3)ccc2O1
inactive: [1] | [2] | [3] | [7] | [8] -30.2% | [9] | [5] | [6]

C[C@@H]1CN([C@H](C)CO)S(=O)(=O)c2ccc(C#Cc3ccncc3)cc2O[C@H]1CN(C)C(=O)C1CCCCC1
not listed: [4] | [8] | [10] | [11]
inactive: all other assays above

COc1ccc(S(=O)(=O)Nc2ccc3c(c2)CC(=O)N([C@H](C)CO)C[C@H](C)[C@@H](CN(C)Cc2ccc(C(F)(F)F)cc2)O3)cc1
inactive: [1] | [2] | [3] | [7] | [8] -8.3% [at 8 µM, stronger effect = lower value] | [9] | [5]

C[C@@H]1CN([C@H](C)CO)C(=O)c2cc(NC(=O)Nc3ccc(C(F)(F)F)cc3)ccc2O[C@@H](C)CCCCO[C@H]1CN(C)S(=O)(=O)c1ccc(F)cc1
inactive: [1] | [2] | [3] | [7] | [8] -20.5% [at 8 µM, stronger effect = lower value] | [9] | [5] | [6]

C[C@H]1CCCCO[C@@H](CN(C)Cc2ccc(C(F)(F)F)cc2)[C@@H](C)CN([C@@H](C)CO)C(=O)c2cc(NC(=O)Nc3ccc(F)cc3)ccc2O1
inactive: [1] | [2] | [3] | [7] | [9] | [5]

O=C(Nc1ccc(C(F)(F)F)cc1)Nc1ccc2c(c1)[C@H]1C[C@@H](CC(=O)N3CCc4ccccc4C3)O[C@H](CO)[C@H]1O2
inactive: [1] | [2] | [3] | [7] | [9] | [5]

C[C@H]1CN([C@@H](C)CO)C(=O)c2c(c3ccccc3n2C)-c2ccccc2CO[C@@H]1CN(C)S(=O)(=O)c1cccc(F)c1
inactive: [1] | [2] | [3] | [7] | [8] -21.9% | [9] | [5]

COc1ccc(CCN2C(=O)CSC2=S)cc1OC
inactive: [1] | [2] | [3] | [7] | [8] | [5]

C[C@H]1CN([C@@H](C)CO)S(=O)(=O)c2ccc(C#Cc3ccc(F)cc3)cc2O[C@H]1CN(C)C(=O)NC1CCCCC1
not listed: [4] | [8] | [10] | [11]
inactive: all other assays above
